# “And” between values parts separate entries of the source, which are not always exact repeats. Equal entries are not always repeated. Structures can show the parent of a compound that is named as a salt. The whole screen tested about 5,800 compounds, of which about 620 (11%) showed activity. The list comes from a sample in which actives are over-represented; it also holds similar structures and randomly drawn compounds. Unmarked numbers belong to inactive results.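 Rule for the calls: active = score above a cut-off or among the top three wells of a plate; in these data no inactive exceeds 0.85.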
# System: primary human hepatic stellate cells (donor 1)
# Assay: scaled lipid accumulation score (0 = DMSO-like, 1 = nortriptyline-like); higher = stronger HSC inactivation (lipid re-accumulation), active = hit call of the paper
# Details: 48 h
# [1] = library stock concentration: 3.33 mM
# [2] = library stock concentration: 10 mM
# [3] = library stock concentration: 1 mM
# [4] = library stock concentration: 80 uM
# [5] = library stock concentration: 400 uM
# [6] = library stock concentration: 2 mM
smiles,measurement,setting,value
C[C@]12C=CC(=O)N[C@@H]1CC[C@@H]1[C@@H]2CC[C@]2(C)[C@@H](C(=O)Nc3cc(C(F)(F)F)ccc3C(F)(F)F)CC[C@@H]12 [Dutasteride],scaled lipid accumulation score,[1],≤ 0
same,scaled lipid accumulation score,[2],0.409
Cc1cc(Nc2nc(-c3ccccc3)nc3ccccc23)n[nH]1 [GSK-3 Inhibitor XIII],scaled lipid accumulation score,[1],≤ 0
CCCCCC=CCC=CCCCCCCCC(=O)OC(COC(=O)CCCCCCCCCCCCCCC)COP(=O)(O)OCCN (centres undefined) [1-Palmitoyl-2-linoleoyl PE],scaled lipid accumulation score,[3],0.006
CCCCC/C=C\C/C=C\C/C=C\CCCCCCC(=O)OCC [Dihomo-.gamma.-Linolenic Acid ethyl ester],scaled lipid accumulation score,[3],0.019
COc1ccc2cc(CC(=O)O)ccc2c1 [6-methoxy Naphthalene Acetic Acid],scaled lipid accumulation score,[3],0.002
CC#CCC(C)[C@@H](O)/C=C/[C@@H]1[C@H]2C/C(=C/CCCC(=O)O)C[C@H]2C[C@H]1O (stereo partly drawn) [15(R)-Iloprost],scaled lipid accumulation score,[3],≤ 0
CC(C)(C(=O)NCC(F)(F)C(F)(F)F)C(=O)N[C@@H]1C(=O)Nc2ccccc2-c2ccccc21,scaled lipid accumulation score,[1],≤ 0
same,scaled lipid accumulation score,[2],≤ 0
CC(=O)Nc1c(I)cc(I)c(C(=O)O)c1I [Acetriazoic acid],scaled lipid accumulation score,library stock concentration: 3.6 mM,0.001
same,scaled lipid accumulation score,[2],≤ -0.027
CSc1nc(-c2ccnc(NC(C)c3ccccc3)c2)c(-c2ccc(F)cc2)[nH]1 (centres undefined) [p38 MAP Kinase Inhibitor III],scaled lipid accumulation score,[1],≤ 0
CCCCCCCCCCCCCCCC(=O)OC(CC(=O)O)C[N+](C)(C)C (racemic) [Palmitoyl-DL-Carnitine chloride],scaled lipid accumulation score,[2],0.446
[O-]/[N+](=N\O[C@@H]1O[C@H](CO)[C@H](O)[C@H](O)[C@H]1O)N1CCCC1 [.beta.-Gal-NONOate],scaled lipid accumulation score,[3],≤ 0
CCCCC/C=C\C/C=C\CCCCCCCC(=O)O [Linoleic Acid (peroxide free)],scaled lipid accumulation score,[3],0.024
CCCCC/C=C\C/C=C\CCCCCCCC(=O)O [Linoleic acid],scaled lipid accumulation score,[3],≤ -0.021
CCCCC[C@H](O)/C=C/[C@H]1C(=O)C[C@H](O)[C@@H]1C/C=C\CCCC(=O)O [Prostaglandin  D2],scaled lipid accumulation score,[3],≤ -0.021
CCCCC[C@H](O)/C=C/[C@H]1C(=O)C[C@H](O)[C@@H]1C/C=C\CCCC(=O)O [Prostaglandin D2],scaled lipid accumulation score,[3],≤ 0
COc1cc2c(Oc3ccc(NC(=O)C4(C(=O)Nc5ccc(F)cc5)CC4)cc3F)ccnc2cc1OCCCN1CCOCC1 [listing 1 of 2 here],scaled lipid accumulation score,[4],0.524
same,scaled lipid accumulation score,[5],0.545
same,scaled lipid accumulation score,[6],0.834
same,scaled lipid accumulation score,[2],0.842 and 0.706
COc1cc2nccc(Oc3ccc(NC(=O)C4(C(=O)Nc5ccc(F)cc5)CC4)cc3)c2cc1OC [Cabozantinib malate (XL184)],scaled lipid accumulation score,[1],0.354
same,scaled lipid accumulation score,[2],0.677
COc1cc2nccc(Oc3ccc(NC(=O)C4(C(=O)Nc5ccc(F)cc5)CC4)cc3)c2cc1OC,scaled lipid accumulation score,[4],0.011
same,scaled lipid accumulation score,[5],≤ -0.016
same,scaled lipid accumulation score,[6],0.189
same,scaled lipid accumulation score,[1],0.757
same,scaled lipid accumulation score,[2],0.459 and 0.491
COc1cc2c(Oc3ccc(NC(=O)C4(C(=O)Nc5ccc(F)cc5)CC4)cc3F)ccnc2cc1OCCCN1CCOCC1 [listing 2 of 2 here],scaled lipid accumulation score,[1],1.09 (active)
O=C(Nc1cccc(Nc2ncc(Br)c(NCCc3cnc[nH]3)n2)c1)N1CCCC1,scaled lipid accumulation score,[4],≤ 0
same,scaled lipid accumulation score,[5],≤ 0 and ≤ -0.005
same,scaled lipid accumulation score,[6],≤ 0 and ≤ -0.005
same,scaled lipid accumulation score,[1],≤ 0
same,scaled lipid accumulation score,[2],0.029 and 0.7
O=C(NCCCNc1nc(Nc2cccc(NC(=O)N3CCCC3)c2)ncc1I)c1cccs1 [listing 1 of 4 here],scaled lipid accumulation score,[2],1.07 (active)
O=C(NCCCNc1nc(Nc2cccc(NC(=O)N3CCCC3)c2)ncc1I)c1cccs1 [listing 2 of 4 here],scaled lipid accumulation score,[2],0.937 (active)
O=C(Nc1cccc(Nc2ncc(Br)c(NCCc3c[nH]cn3)n2)c1)N1CCCC1,scaled lipid accumulation score,[2],0.978 (active)
O=C(NCCCNc1nc(Nc2cccc(NC(=O)N3CCCC3)c2)ncc1I)c1cccs1 [listing 3 of 4 here],scaled lipid accumulation score,[2],1.2 (active)
NCCC(=O)NCCc1c[nH]cn1 [Carcinine],scaled lipid accumulation score,,0.074
O=C(NCCCNc1nc(Nc2cccc(NC(=O)N3CCCC3)c2)ncc1I)c1cccs1 [listing 4 of 4 here],scaled lipid accumulation score,[4],≤ -0.016
same,scaled lipid accumulation score,[5],≤ -0.016 and ≤ -0.005
same,scaled lipid accumulation score,[6],≤ -0.016 and 0.235
same,scaled lipid accumulation score,[1],0.048
CC(=O)Oc1ccc2c(c1)CCC1C2CC[C@]2(C)C(=O)CCC12 (some centres undefined) [Estrone acetate],scaled lipid accumulation score,[2],≤ 0
CCCCn1c(=O)c2c(ncn2CC(C)=O)n(CCCC)c1=O [Denbufylline],scaled lipid accumulation score,library stock concentration: 6.2 mM,≤ -0.006
CCCCc1nc2ccn(Cc3cccs3)c(=O)c2n1Cc1ccc(-c2ccccc2-c2nn[nH]n2)cc1,scaled lipid accumulation score,[2],≤ -0.006
Cc1cc(C(=O)O)sc1C(N)C(=O)O (centres undefined),scaled lipid accumulation score,[2],0.007
CCCn1c(=O)[nH]c(=O)c2[nH]cnc21 [3-n-Propylxanthine],scaled lipid accumulation score,[2],≤ 0
CCOC(=O)c1[nH]c2cc(Cl)ccc2c1C(C(=O)NC(C)(C)C)N(C=O)Cc1ccc(Cl)cc1 (centres undefined),scaled lipid accumulation score,[1],≤ -0.009
same,scaled lipid accumulation score,[2],0.547
Nc1nc(SCc2ccc([N+](=O)[O-])cc2)c2ncn([C@@H]3O[C@H](CO)[C@H](O)C3O)c2n1 (stereo partly drawn) [S-(4-Nitrobenzyl)-6-thioguanosine],scaled lipid accumulation score,[2],0.41
O=C(O)CCC/C=C\C[C@H]1[C@@H](O)CC(=O)[C@@H]1/C=C/[C@@H](O)CCc1ccccc1 [17-phenyl trinor Prostaglandin D2],scaled lipid accumulation score,[3],≤ 0
CNc1nc(-c2ccc3c(N)n[nH]c3c2)cc(N2C[C@@H](C(=O)NC3CCCCC3)CC[C@H]2C)n1,scaled lipid accumulation score,[4],≤ -0.016
same,scaled lipid accumulation score,[5],≤ -0.016
same,scaled lipid accumulation score,[6],≤ -0.016
same,scaled lipid accumulation score,[1],≤ 0
same,scaled lipid accumulation score,[2],0.741 and 0.773
CN(NC(=O)CC(=O)NN(C)C(=S)c1ccccc1)C(=S)c1ccccc1 [Elesclomol (STA-4783)],scaled lipid accumulation score,[1],≤ 0
same,scaled lipid accumulation score,[2],≤ 0
Cn1c(-c2ccc3c(c2)OCO3)cc(=O)c2ccccc21 [Graveoline],scaled lipid accumulation score,,≤ 0
O=c1cc(-c2ccccc2F)[nH]c2cc3c(cc12)OCO3 [CHM-1 hydrate],scaled lipid accumulation score,[2],0.875 (active)
O=C(NC(NC(=S)Nc1ccc(F)c([N+](=O)[O-])c1)C(Cl)(Cl)Cl)C(c1ccccc1)c1ccccc1 (centres undefined),scaled lipid accumulation score,[4],≤ 0
same,scaled lipid accumulation score,[5],0.081
same,scaled lipid accumulation score,[6],0.01
same,scaled lipid accumulation score,[1],≤ -0.009
same,scaled lipid accumulation score,[2],0.019 and 0.171 and 0.352
O=C(NC1CCNCC1)c1n[nH]cc1NC(=O)c1c(Cl)cccc1Cl,scaled lipid accumulation score,[4],0.367
same,scaled lipid accumulation score,[5],0.117 and 0.282
same,scaled lipid accumulation score,[6],0.26 and 0.49
same,scaled lipid accumulation score,[1],0.109
same,scaled lipid accumulation score,[2],0.212 and 0.239 and 0.462
C[C@H](CCCO)[C@H]1CC[C@H]2[C@@H]3[C@H](O)C[C@H]4C[C@H](O)CC[C@]4(C)[C@H]3C[C@H](O)[C@]12C [Petromyzonol],scaled lipid accumulation score,[3],0.043
Cn1cc(-c2ccc(F)c(C(F)(F)F)c2)nc1C1CCN(c2ncnc3[nH]ncc23)CC1,scaled lipid accumulation score,[4],0.021
same,scaled lipid accumulation score,[5],0.015
same,scaled lipid accumulation score,[6],0.054
same,scaled lipid accumulation score,[2],0.371
CCc1ccc2c(O)c3c(cc2c1C(=O)OC)C(=O)c1c(O)ccc(O)c1C3=O [Bisanhydrorutilantinone],scaled lipid accumulation score,[2],0.11
CCCCC[C@@H](O)/C=C/[C@@H]1[C@@H](C/C=C\CCCC(=O)O)[C@@H](O)C[C@H]1O [15(R)-Prostaglandin F2.alpha.],scaled lipid accumulation score,[3],≤ 0
C=C1CC2(O)OC3(CC2C(C)C)C(C)CCC13 (centres undefined) [Curcumol],scaled lipid accumulation score,[1],≤ 0
same,scaled lipid accumulation score,[2],≤ 0
CCn1c2ccccc2c2cc(CNC)ccc21.Cl,scaled lipid accumulation score,[2],0.872 (active)
CCn1c2ccccc2c2cc(Nc3ccnc(NCCCN4CCOCC4)n3)ccc21,scaled lipid accumulation score,[1],0.673
same,scaled lipid accumulation score,[2],0.087
CCn1c(=O)[nH]c2ccccc21,scaled lipid accumulation score,[2],≤ -0.006
CCCCCCCC/C=C\CCCCCCCC(=O)NCCS(=O)(=O)O [N-Oleoyl Taurine],scaled lipid accumulation score,[3],0.011
CC(Oc1cc(-c2cnn(C3CCNCC3)c2)cnc1N)c1c(Cl)ccc(F)c1Cl [(S)-crizotinib],scaled lipid accumulation score,[1],0.504
same,scaled lipid accumulation score,[2],0.396
C[C@@H](Oc1cc(-c2cnn(C3CCNCC3)c2)cnc1N)c1c(Cl)ccc(F)c1Cl [listing 1 of 2 here],scaled lipid accumulation score,[1],0.909 (active)
same,scaled lipid accumulation score,[2],0.863 (active)
C[C@@H](Oc1cc(-c2cnn(C3CCNCC3)c2)cnc1N)c1c(Cl)ccc(F)c1Cl [listing 2 of 2 here],scaled lipid accumulation score,[4],≤ 0
same,scaled lipid accumulation score,[5],0.145
same,scaled lipid accumulation score,[6],0.477
same,scaled lipid accumulation score,[2],0.242
CCCCCCCCCCCCCCCCOC[C@H](COP(=O)([O-])OCC[N+]1(C)CCCC1)OC(C)=O [Pyrrolidino PAF C-16],scaled lipid accumulation score,[3],≤ 0
C[N+]1(C)CCCC1C(=O)O (centres undefined) [Stachydrine hydrochloride],scaled lipid accumulation score,,0.046
O=C(/C=C\n1cnc(-c2cc(C(F)(F)F)cc(C(F)(F)F)c2)n1)N1CC(F)(F)C1,scaled lipid accumulation score,[1],≤ -0.009
same,scaled lipid accumulation score,[2],0.294
CCCCC[C@](C)(O)/C=C/[C@@H]1[C@@H](C/C=C\CCCC(=O)OC)[C@@H](O)C[C@H]1O [15(S)-15-methyl Prostaglandin F2.alpha. methyl ester],scaled lipid accumulation score,[3],≤ 0
